# High-throughput results: PubChem BioAssay, National Center for Advancing Translational Sciences (NCATS)
# Anthrax LT inh: anthrax lethal toxin internalization inhibition; Potency, µM (series often up to 40 µM), for inactives: at the highest dose activity change, negative = inhibition, hits mostly inhibitors; Cells, anthrax lethal toxin internalization, FRET ratio (460/530); actives 0.67% (n = 70,000); further: on the % scale 0 is the no-effect control and ±100 the full control effect; nearly all actives have a fitted effect of over 50% in size
# AmpC nodet inh: inhibitors of E. coli AmpC beta-lactamase without detergent | AmpC nitrocefin hydrolysis, absorbance 480 nm, no detergent | AID 585 | actives 1.8% (n = 71,000) | P00811 | Potency, µM (highest dose often 28.7 µM), for the others: at the top dose activity change, negative = inhibition; further: % of control where 0% means no effect
# Target sequence (P00811 whole entry, looked up): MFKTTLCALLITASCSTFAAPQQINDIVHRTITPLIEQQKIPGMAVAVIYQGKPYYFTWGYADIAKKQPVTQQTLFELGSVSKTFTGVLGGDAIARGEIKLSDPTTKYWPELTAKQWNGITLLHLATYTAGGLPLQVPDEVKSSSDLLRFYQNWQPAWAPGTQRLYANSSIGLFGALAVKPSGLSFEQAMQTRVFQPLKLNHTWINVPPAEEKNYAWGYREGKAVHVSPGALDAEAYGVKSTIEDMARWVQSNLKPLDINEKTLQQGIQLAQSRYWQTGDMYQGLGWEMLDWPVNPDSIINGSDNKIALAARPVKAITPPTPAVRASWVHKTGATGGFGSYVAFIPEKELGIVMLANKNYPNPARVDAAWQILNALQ
#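 Enzyme, pH 7.0 phosphate. Compound titrations were pre-incubated with AmpC for 15 min at room temperature before nitrocefin (stock 800 uM) addition; product formation was recorded at 480 nm every 20 s for 4 min.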
# AmpC inh det: blocks E. coli AmpC beta-lactamase in presence of detergent. AID 584. Potency, µM (top dose mostly 28.7 µM), without a hit: at the top dose activity change, negative = inhibition. purified AmpC, nitrocefin hydrolysis with detergent. actives 0.09% (n = 71,000). P00811; active means well fitted curve in the direction sought with a large enough effect; inconclusive means small, poorly fitted or top-dose-only effect; further: on the % scale 0 is the no-effect control and ±100 the full control effect
#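 E. coli AmpC (5.3 nM) in 20 mM phosphate pH 7.0 with 0.01% Triton X-100, preincubated 15 min RT with compound; nitrocefin (2 uL of 800 uM stock) hydrolysis followed by 480 nm absorbance every 20 s over 4 min.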
# Prx2 Sm inh: blocks S. mansoni peroxiredoxin 2 enzymatic activity; S. mansoni Prx2 activity coupled to TGR/GSH (TGR is thioredoxin glutathione reductase), NADPH fluorescence loss, qHTS; Potency, µM; actives 0.07% (n = 65,000)
#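 Prx2 inhibition was measured as reduced NADPH consumption when electrons flowed from NADPH through TGR and glutathione to Prx2 and H2O2. Plates were read kinetically over 8 min; enzyme reagents were held at 4 deg C during dispensing.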
# * marks the source's active call; other numbers are inactive results; u = inconclusive; x = no result shown; [ ] = dose if it differs, or a comment. The list is not random: actives were taken first. Their share in the collection is about 2.4%. Unless noted, the call rests on the fitted dose curve. Potency means the concentration at half of the fitted maximal effect.
SMILES,Anthrax LT inh,AmpC nodet inh,AmpC inh det,Prx2 Sm inh
CCCOc1ccc(Cc2nn3c(=O)/c(=C/c4ccco4)sc3nc2=O)cc1,-1%,10µM*[single pt active],-2%,>57
CS(=O)(=O)c1ccc([C@H](O)[C@H](CO)NC(=O)C(Cl)Cl)cc1,-1%[3.58 µM],0%[12.8 µM],1%[12.8 µM],>26
COc1ccccc1N1CCN(CCCNC(=O)Nc2ccccc2)CC1,x,18%,-3%,>57
CCOC(=O)N1CCC(NC(=O)c2ccc(CS(=O)(=O)c3ccccc3C)o2)CC1,-3%,4µM*[single pt active],11%,>57
O=C(Cn1ncc2c(=O)oc3ccccc3c21)N1CCCN(Cc2ccccc2F)C1,-13%,4µM*[single pt active],24%,>57
Cn1c(=O)n(CC(=O)Nc2ccc(F)cc2)c2ccccc21,-8%,2%,-6%,>57
Cn1c(=O)oc2cc(S(=O)(=O)N3CCCC3)ccc21,3%,-3%,10%,>57
c1ccc(Cc2nnc3sc(-c4cccs4)nn23)cc1,-6%,15%,-3%,>57
COc1ccc(S(=O)(=O)Cc2ccc(C(=O)N3CCOCC3)o2)cc1,2%,4µM*[single pt active],13%,>57
Cc1ccc2c(c1)NC(=O)C(CC(=O)NCCCN1CCCC1)O2 (stereo not drawn),-5%,4µM*[single pt active],9%,>57
COc1ccccc1CNc1nc(-c2cccc(NS(C)(=O)=O)c2)nc2ccccc12,13µM*,-11%,9%,>57
Cc1nc2ccccc2c2oc(C(=O)N3CCc4ccccc4C3)cc12,10µM*,151%,2%,>57
CCc1ccc(N(CC(=O)NC2CCCCC2)S(=O)(=O)c2c(C)noc2C)cc1,-24%,4µM*[single pt active],12%,>57
COC(=O)C(C)Sc1nnc(Cc2cc(=O)[nH]c(=O)[nH]2)n1-c1cccc(OC)c1 (stereo not drawn),0%,4µM*[single pt active],13%,>57
CC(C)NS(=O)(=O)c1ccc2c(c1)oc(=O)n2C,4%,8%,11%,>57
Cc1nonc1NC(=O)CSc1nc2cc(Cl)ccc2c2c1CCCC2,-20%,13µM*,-4%,>57
O=C1c2ccccc2C(O)N1Cc1ccc2c(c1)OCO2 (stereo not drawn),-5%,4µM*[single pt active],13%,>57
CCOc1ccc(N(CC(=O)NC2CCCCC2)S(=O)(=O)c2c(C)noc2C)cc1,-3%,14%,6%,>57
CCc1ccc(C2CC(c3ccc(Cl)cc3)n3nc(N)nc3N2)cc1 (stereo not drawn),3%,4µM*[single pt active],13%,>57
Cn1c(=O)oc2cc(S(=O)(=O)N3CCCC(C(=O)N4CCc5ccccc5C4)C3)ccc21 (stereo not drawn),u,56%,13%,>57
O=C1c2ccccc2C(Nc2ccc3c(c2)OCCO3)N1c1ccccn1 (stereo not drawn),u,14%,9%,>57
Brc1ccc(-c2nnc3sc(CNCc4ccc5c(c4)OCO5)cn23)cc1,-10%,4µM*[single pt active],8%,>57
CC(C)CC(=O)Nc1c2c(nn1-c1ccc(F)cc1)CSC2,1%,4µM*[single pt active],13%,>57
Cc1nc(N(C)C)c2sc(=S)n(C)c2n1,-5%,4µM*[single pt active],7%,>57
CC1(C)CC(=O)C(C=Nc2ccc3[nH]ncc3c2)=C(O)C1,1%,-4%,8%,x
SMILES,Anthrax LT inh,AmpC nodet inh,AmpC inh det,Prx2 Sm inh
O=C(NC1CCCc2ccccc21)C1CCC(CNc2c(N3CCOCC3)c(=O)c2=O)CC1 (stereo not drawn),u,3.2µM*[single pt active],10%,>57
NC(=O)c1c(NC(=O)CSc2nnc(-c3ccccc3)n2CC2CCCO2)sc2c1CCC2 (stereo not drawn),-16%,77%,4%,>57
CCOC(=O)N1CCC(NC(=O)c2cc3c(-c4ccc(Cl)cc4)nn(C)c3s2)CC1,-2%,4µM*[single pt active],11%,>57
CCCCOC(=O)Cn1c(=N)n(CCC)c2ccccc21,0%,3%,-3%,>57
COCCn1c(=NC(=O)CSCC(=O)NC2CCCCC2)sc2cc(OC)ccc21,x,77%,16%,>57
COc1ccccc1CNc1nc(-c2cccc(C#N)c2)nc2ccccc12,u,u,10%,>57
O=C(O)C1C2CCC(C2)C1C(=O)NCc1ccccn1 (stereo not drawn),-18%,-9%,9%,>57
O=C(NCCN1CCOCC1)N1CCOCC1,-1%,-17%,1%,>57
Cn1c(=O)c(=O)n(C)c2cc(S(=O)(=O)CCC(=O)N3CCOCC3)ccc21,-10%,4µM*[single pt active],12%,>57
CCC(C)SCc1nc2ccccc2[nH]1 (stereo not drawn),5%,-12%,-4%,x
